Test [1] in a line: compounds binding Alexa647 anti-His antibody – biochemical, small-molecule microarray, 635 nm fluorescence, artefact control for SMM control protein annotation, primary screen (AID 1128).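 Note: score merges feature fluorescence with signal-to-noise for each printed compound spot.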 Particulars: higher = more signal.
Test [2] relates to Human papillomavirus type 1a E7 protein (residues 1-88). Description: HPV1a E7 small-molecule binders, primary screen, biochemical, small-molecule microarray, residues 1-88, 635 nm (AID 1129). The note with it: small-molecule microarray binding, fluorescence 635 nm; higher = more signal.
In test [3] the target is Focal adhesion kinase 1 (Homo sapiens) (UniProt Q05397). The experiment in a line: PTK2 protein binding on printed compound slides – biochemical, small-molecule microarray, 635/667 nm fluorescence, BSA, DTT, primary screen (AID 1130).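 Note: composite of spot emission at 667 nm and signal to noise over triplicate slides.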 The note with it: 635 nm fluorescence, higher = more signal.
Focal adhesion kinase 1 (Homo sapiens), sequence (Q05397 whole entry, looked up): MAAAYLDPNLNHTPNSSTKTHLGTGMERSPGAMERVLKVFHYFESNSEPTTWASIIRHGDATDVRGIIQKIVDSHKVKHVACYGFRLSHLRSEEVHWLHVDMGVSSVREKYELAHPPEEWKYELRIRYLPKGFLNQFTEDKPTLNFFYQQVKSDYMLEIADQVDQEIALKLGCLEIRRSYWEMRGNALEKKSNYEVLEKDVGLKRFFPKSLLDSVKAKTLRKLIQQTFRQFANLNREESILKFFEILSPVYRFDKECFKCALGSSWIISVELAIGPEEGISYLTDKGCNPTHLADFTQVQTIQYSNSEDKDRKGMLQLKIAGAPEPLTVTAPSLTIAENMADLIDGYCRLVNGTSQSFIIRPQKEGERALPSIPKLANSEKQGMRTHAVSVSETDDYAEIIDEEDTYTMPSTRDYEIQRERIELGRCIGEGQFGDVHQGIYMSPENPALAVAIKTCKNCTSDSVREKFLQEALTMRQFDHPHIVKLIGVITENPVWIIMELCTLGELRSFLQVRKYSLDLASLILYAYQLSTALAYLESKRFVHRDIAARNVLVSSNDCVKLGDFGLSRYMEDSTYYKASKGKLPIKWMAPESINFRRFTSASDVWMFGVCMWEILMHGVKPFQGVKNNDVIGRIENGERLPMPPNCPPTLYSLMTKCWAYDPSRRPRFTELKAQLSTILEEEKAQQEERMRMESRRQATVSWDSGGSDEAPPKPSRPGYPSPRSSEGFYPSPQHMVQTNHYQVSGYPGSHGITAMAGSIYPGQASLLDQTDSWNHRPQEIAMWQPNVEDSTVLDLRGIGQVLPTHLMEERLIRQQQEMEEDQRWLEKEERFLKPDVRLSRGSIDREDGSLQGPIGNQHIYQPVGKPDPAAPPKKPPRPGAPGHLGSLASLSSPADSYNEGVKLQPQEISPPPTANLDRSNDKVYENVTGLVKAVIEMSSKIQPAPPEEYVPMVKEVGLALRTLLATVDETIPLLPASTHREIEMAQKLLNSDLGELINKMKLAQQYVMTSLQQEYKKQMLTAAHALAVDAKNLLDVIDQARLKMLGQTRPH
For test [4], the system named is Fibrinogen (Alexa647-labelled). The experiment in a line: Alexa647-fibrinogen binding to printed small molecules – biochemical, small-molecule microarray, 635/667 nm fluorescence, artefact control for SMM control-protein annotation, profiling panel (AID 1131).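 Note: z-score merges 667 nm fluorescence with per-spot signal-to-noise over triplicate slides.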 The note with it: fibrinogen-A647 binding fluorescence, higher = more signal.
Test [5] has as its target Follistatin (Homo sapiens) (UniProt P19883). Description: FST protein binding to printed compounds – biochemical, small-molecule microarray, 635/667 nm fluorescence, primary screen (AID 1132). Particulars: 635 nm fluorescence, higher = more signal.
For test [6], the target named is Fibroblast growth factor 2 (Homo sapiens) (UniProt P09038). Description: basic fibroblast growth factor binding to printed compounds – biochemical, small-molecule microarray, 635/667 nm fluorescence, primary screen (AID 1133). The note with it: FGF2, fluorescence 635/667, higher = more signal.
Fibroblast growth factor 2 (Homo sapiens), sequence (P09038 whole entry, looked up): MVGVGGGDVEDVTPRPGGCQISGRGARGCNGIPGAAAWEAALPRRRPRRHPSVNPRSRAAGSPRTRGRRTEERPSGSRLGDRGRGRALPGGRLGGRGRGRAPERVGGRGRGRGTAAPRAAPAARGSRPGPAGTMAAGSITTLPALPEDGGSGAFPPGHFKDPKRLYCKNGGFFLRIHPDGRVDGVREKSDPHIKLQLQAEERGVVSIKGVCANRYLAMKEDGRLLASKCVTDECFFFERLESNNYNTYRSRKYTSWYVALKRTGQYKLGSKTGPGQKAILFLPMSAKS
Test [7] is described as follows: JC-1 mitochondrial potential readout, lung cancer cells – cell-based, A549, JC-1 fluorescence, basal, 24 h, 100 nL, profiling panel (AID 1138).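 Note: A549 lung adenocarcinoma cells under basal conditions with no added stimulus; test concentration not given here.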 Particulars: higher = more signal.
In the next test the test system is Lefty1. Description: Lefty1 protein binding to printed compounds – biochemical, small-molecule microarray, 635/667 nm fluorescence, primary screen (AID 1139). Particulars: fluorescence 635/667, higher = more signal.
The subject of test [8] is wheat germ agglutinin (Triticum aestivum), Alexa647-labelled. Description: Alexa647-WGA lectin binding to printed small molecules – biochemical, small-molecule microarray, 635/667 nm fluorescence, artefact control for SMM control-protein annotation, profiling panel (AID 1140).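 Note: score merges 667 nm feature emission with signal to noise over triplicate slides.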 Particulars: WGA-A647 binding, 635 nm fluorescence, higher = more signal.
Test [9] concerns the target Luciferin 4-monooxygenase (Photinus pyralis) (UniProt P08659). Description: inhibition of purified Photinus pyralis luciferase – biochemical, luminescence, purified enzyme, 2006 set, primary screen (AID 1141).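 Note: cell-free assay with purified firefly luciferase at 100 ng per well in PBS; test concentration not given here.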 The note with it: purified firefly luciferase, SteadyGlo luminescence, 30 min; higher = more signal, called active from +8 up or from −8 down.
Test [10] has as its system Wnt5a (protein binding on small-molecule microarray). Description: small molecules binding Wnt5a protein – biophysical, small-molecule microarray, 635/667 nm fluorescence, primary screen (AID 1142).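 Note: fluorescence read at 667 nm with signal to noise per printed feature.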 The note with it: 635 nm fluorescence, higher = more signal.
Test [11] can be described thus: ATP-based viability of Huh7 replicon cells – cell-based, CellTiter-Glo luminescence, basal, 48 h, cytotoxicity control for HCV replication inhibitor project, primary screen (AID 1143).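 Note: Huh7 hepatoma cells carrying a hepatitis C replication reporter with no stimulus; test concentration not given here.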 Particulars: higher = more signal, called active from +8 up or from −8 down. A general note: Replicon systems follow genome replication, usually without infectious particles.
Test [12] can be described thus: Pseudomonas biofilm growth suppression – PAO1 strain, BacTiter-Glo luminescence, LB-PBS, primary screen (AID 1144). The note with it: P. aeruginosa PAO1 biofilm, 12 h, higher = more signal.
Test [13] is described as follows: basal CRE-LacZ reporter activity in PC12 – cell-based, unstimulated, primary screen (AID 1145). The note with it: no forskolin, luminescence, 4.5 h, higher = more signal, called active from +8 up or from −8 down.
A short description of test [14]: forskolin-driven CRE-LacZ activity in PC12 – cell-based, CRE-LacZ reporter, forskolin-stimulated, primary screen (AID 1146).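 Note: PC12 cells with 6xCRE LacZ reporter stimulated by forskolin 10 µM; beta-galactosidase reporter signal reflecting CREB driven transcription.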 Particulars: luminescence, 4.5 h, higher = more signal, called active from +8 up or from −8 down.
Test [15] has as its target Streptavidin (Streptomyces avidinii) (UniProt P22629). Description: compounds binding control protein streptavidin – biophysical, small-molecule microarray, 635/667 nm fluorescence, artefact control for SMM compound annotation, primary screen (AID 1147).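 Note: signal reflects streptavidin binding to arrayed compounds as a control protein.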 The note with it: higher = more signal.
The nature of test [16]: probe aInhba binding on compound microarray – biochemical, small-molecule microarray, 635/667 nm fluorescence, primary screen (AID 1148).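 Note: score merges 667nm spot fluorescence with signal-to-noise for antibody binding to printed compounds.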 The note with it: higher = more signal.
The target of test [17] is Torsin-1A (Homo sapiens) (UniProt O14656). Description: TOR1A wild-type binding on microarray – cell lysate, small-molecule microarray, lysate, 635/667 nm, primary screen (AID 1149). The note with it: COS7 hTOR1A-WT lysate, 635 nm fluorescence, higher = more signal.
Torsin-1A (Homo sapiens), sequence (O14656 whole entry, looked up): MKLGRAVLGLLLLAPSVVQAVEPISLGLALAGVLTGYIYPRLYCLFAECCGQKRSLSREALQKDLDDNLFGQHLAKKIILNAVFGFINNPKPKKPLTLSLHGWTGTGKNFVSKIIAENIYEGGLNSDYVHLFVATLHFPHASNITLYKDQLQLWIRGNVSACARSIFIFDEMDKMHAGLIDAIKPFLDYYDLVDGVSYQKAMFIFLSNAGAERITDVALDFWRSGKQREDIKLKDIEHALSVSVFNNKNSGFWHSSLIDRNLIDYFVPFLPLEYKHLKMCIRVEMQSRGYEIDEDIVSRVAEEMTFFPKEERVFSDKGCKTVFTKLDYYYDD
Test [18] has the same target. Description: torsin A mutant lysate binding on microarrays – cell lysate, small-molecule microarray, COS7 lysate, 635/667 nm fluorescence, primary screen (AID 1150).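 Note: score pools 667 nm emission and signal to noise measuring lysate protein binding.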 The note with it: COS7 hTOR1A mutant lysate, 635 nm fluorescence, higher = more signal.
In test [19] the test system is Sonic hedgehog protein (Shh). Description: Sonic hedgehog microarray binding compounds – biochemical, small-molecule microarray, 635/667 nm fluorescence, primary screen (AID 1151).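 Note: Shh protein binding to compounds spotted on small-molecule microarray slides; score combines spot fluorescence intensity with signal-to-noise across triplicate slides.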 The note with it: 635 nm fluorescence, higher = more signal.

Calls of active or inactive are those of the source. Unless noted, the rule behind the calls is not given here.

Luciferin 4-monooxygenase (Photinus pyralis), sequence (P08659 whole entry, looked up): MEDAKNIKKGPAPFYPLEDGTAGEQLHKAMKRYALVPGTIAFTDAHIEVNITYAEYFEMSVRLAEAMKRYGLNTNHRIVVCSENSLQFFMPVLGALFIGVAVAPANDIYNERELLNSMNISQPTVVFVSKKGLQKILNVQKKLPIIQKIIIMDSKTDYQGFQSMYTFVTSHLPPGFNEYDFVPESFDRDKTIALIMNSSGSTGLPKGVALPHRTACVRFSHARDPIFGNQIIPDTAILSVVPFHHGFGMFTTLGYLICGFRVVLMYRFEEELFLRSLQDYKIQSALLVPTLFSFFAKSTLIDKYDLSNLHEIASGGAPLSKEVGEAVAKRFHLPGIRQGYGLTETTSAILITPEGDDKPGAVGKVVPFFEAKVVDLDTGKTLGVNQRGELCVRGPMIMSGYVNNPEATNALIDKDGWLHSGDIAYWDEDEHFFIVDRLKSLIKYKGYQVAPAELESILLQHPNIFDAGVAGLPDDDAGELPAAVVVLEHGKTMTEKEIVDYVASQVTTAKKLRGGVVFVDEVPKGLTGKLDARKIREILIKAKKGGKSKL
Follistatin (Homo sapiens), sequence (P19883 whole entry, looked up): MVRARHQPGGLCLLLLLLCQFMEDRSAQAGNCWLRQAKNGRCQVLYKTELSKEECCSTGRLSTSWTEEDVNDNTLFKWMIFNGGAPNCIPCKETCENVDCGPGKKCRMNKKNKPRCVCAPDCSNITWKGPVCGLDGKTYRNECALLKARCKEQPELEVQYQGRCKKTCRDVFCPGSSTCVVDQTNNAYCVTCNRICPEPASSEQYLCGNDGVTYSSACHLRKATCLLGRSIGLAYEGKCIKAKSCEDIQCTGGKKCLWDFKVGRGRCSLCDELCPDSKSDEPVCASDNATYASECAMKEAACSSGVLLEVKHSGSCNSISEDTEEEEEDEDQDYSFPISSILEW
Streptavidin (Streptomyces avidinii), sequence (P22629 whole entry, looked up): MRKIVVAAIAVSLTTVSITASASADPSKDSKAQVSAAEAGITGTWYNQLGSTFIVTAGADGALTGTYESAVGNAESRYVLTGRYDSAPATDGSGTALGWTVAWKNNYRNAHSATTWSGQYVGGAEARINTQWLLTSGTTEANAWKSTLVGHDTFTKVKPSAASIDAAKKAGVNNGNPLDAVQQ

For `COc1ccc(C(O)C2C=CC3C(=O)N(c4ccccc4)C(=O)C3N2Nc2ccc([N+](=O)[O-])cc2)cc1` (stereo not given), the composite z-score in test [1] was 2.11; in [2], 1.24; in [3], 0.961; in test [4] it was 1.01; in test [5], 0.848; in test [6], -0.246. In addition, the composite z-score with Lefty1 is -0.344; in test [8] it was 1.14; in [10], 0.516; in [15], 0.789; in test [16], 1.18; with Torsin-1A (Homo sapiens) [17], 0.0294. Further, the composite z-score is 0.874 in the test with Torsin-1A (Homo sapiens) [18] and -0.397 in test [19]. Moreover, the z-score in [7] was 0.103; in test [9] it was 0.732 (inactive); in [11], -0.474 (inactive); in test [12], 0.403 (inactive); in test [13], 0.182 (inactive); in test [14] it was -0.298 (inactive).

Turning to `COC(=O)C1=CC(CCCO)=CC(C2CC2)N(C)C=C1C(=O)OC` (stereo not given), the composite z-score is -0.153 in [1]; -0.308 in [2]; 0.623 in test [3]; -0.828 in [4]; -0.157 in test [5]; -0.539 in test [6]. Also, the composite z-score in the test on Lefty1 was -0.285; in [8] it was 1.26; in test [10], 0.0676; in test [15], -0.326; in test [16] it was -0.152; in the test with Torsin-1A (Homo sapiens) [17], 0.564. Moreover, the figures for the composite z-score (with Torsin-1A (Homo sapiens) [18]; in [19]) were 0.289 and -0.526, respectively. Moreover, the z-score is 0.511 in test [7]; 0.727 (inactive) in test [9]; -2.82 (inactive) in test [11]; -1.59 (inactive) in test [12]; -0.581 (inactive) in test [13]; 0.214 (inactive) in [14].

Consider `COC(=O)[C@@]1(Cc2ccc(F)cc2)[C@H]2c3cc(C(=O)N4CCCC4)n(CCc4ccc(O)c(O)c4)c3C[C@H]2CN1C(=O)c1ccccc1`, for which the composite z-score was -0.371 in [1]; -0.253 in test [2]; 0.842 in test [3]; -2.54 in test [4]; -0.411 in test [5]; -0.751 in test [6]. The composite z-score was -0.49 in the test on Lefty1; -0.312 in [8]; 1.2 in [10]; -0.185 in [15]; 1.24 in test [16]; 0.0585 with Torsin-1A (Homo sapiens) [17]. In addition, the composite z-score with Torsin-1A (Homo sapiens) [18] was 0.0389; in test [19] it was -0.987. For the same compound, the z-score in [7] is -0.692; in test [9], -7.51 (inactive); in [11], -1.78 (inactive); in test [12], -0.809 (inactive); in test [13] it was 3.05 (inactive); in [14], -0.268 (inactive).

Regarding `CN(C)CCCNC(=O)[C@@]1(C)c2ccccc2C(=O)N(Cc2ccccc2)[C@H]1c1ccc(CO)cc1`, the composite z-score in test [1] was 0.761; in test [2] it was -1.49; in test [3], -0.3; in test [4], -0.995; in [5], 0.392; in [6], -0.0132. Besides, the composite z-score in the test on Lefty1 was -0.067; in test [8], -0.749; in test [10] it was 0.0404; in test [15], -0.324; in test [16] it was -0.176; with Torsin-1A (Homo sapiens) [17], -0.334. In addition, the composite z-score was -0.365 with Torsin-1A (Homo sapiens) [18] and 0.498 in test [19]. The z-score in test [7] is -0.322; in [9], -0.0692 (inactive); in [11], -1.97 (inactive); in test [12], 0.329 (inactive); in [13], 0.389 (inactive); in test [14] it was 0.261 (inactive).

With `O=C(NCc1ccccc1)[C@@H]1c2ccccc2C(=O)N(Cc2ccccc2C(F)(F)F)[C@H]1c1ccc(CO)cc1`, the composite z-score is -0.782 in test [1]; 0.334 in test [2]; 0.0179 in [3]; -0.709 in [4]; 0.592 in test [5]; -0.133 in [6]. Also, the composite z-score in the test on Lefty1 is -0.324; in [8], 0.32; in [10] it was -0.405; in test [15], -0.752; in test [16], -0.201; in the test with Torsin-1A (Homo sapiens) [17], -1.55. In addition, the composite z-score with Torsin-1A (Homo sapiens) [18] was 0.0481; in test [19] it was -0.687. Moreover, the z-score was 1.86 in test [7]; -0.745 (inactive) in test [9]; -1.55 (inactive) in [11]; 0.714 (inactive) in [12]; 0.324 (inactive) in test [13]; -0.0897 (inactive) in test [14].

The record behind these values is PubChem BioAssay.
